# Results from paper PMC7862700, “An all-to-all approach to the identification of sequence-specific readers for epigenetic DNA modifications on cytosine”.
# Assays:
# Assay in all cases: DAPPL (digital affinity profiling via proximity ligation, sequencing); 10 mM Tris-HCl pH 7.5, 50 mM NaCl, 1 mM DTT, 4% glycerol, room temperature, 30 min; GST-TFs on glutathione beads, 16-mer random dsDNA library, 0.1% formaldehyde crosslink after washing; high values mean tight binding
# [1] = target: T1, FEV (Homo sapiens, UniProt Q99581 1-238); settings: protein: recombinant; tags: N-terminal GST; dsDNA, one strand shown
# T1 sequence: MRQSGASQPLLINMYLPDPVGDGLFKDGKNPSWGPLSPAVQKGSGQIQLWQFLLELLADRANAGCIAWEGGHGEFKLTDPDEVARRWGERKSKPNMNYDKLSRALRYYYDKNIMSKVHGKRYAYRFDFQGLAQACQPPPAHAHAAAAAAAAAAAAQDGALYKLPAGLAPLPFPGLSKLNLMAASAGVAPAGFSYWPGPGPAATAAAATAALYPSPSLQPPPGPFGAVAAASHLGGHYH
# Summary of the method: (§1)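 Beads coated with glutathione captured GST-fused human transcription factors that had been expressed in yeast, and the factors were then given DNA barcodes and pooled with a tag-only sample. The pools were incubated with 200 nmole of a random double-stranded 16-mer DNA library in Tris/NaCl/DTT/glycerol buffer for 30 min at room temperature, washed, crosslinked with 0.1% formaldehyde and proximity-ligated with BsaI/T4 ligase at 37 °C for 1 h. PCR amplification and Illumina NextSeq500 sequencing came last. Binding signal is each hexamer's read frequency for a factor divided by its frequency for the tag-only sample.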
# [2] = target: ETV5 (Homo sapiens, UniProt P41161 1-510); settings: protein: recombinant; tags: N-terminal GST; dsDNA, one strand shown
# Summary of the method: as §1
# [3] = target: HSF1 (Homo sapiens, UniProt Q00613 1-529); settings: protein: recombinant; tags: N-terminal GST; chain copies: 3; dsDNA, one strand shown
# Summary of the method: as §1
# [4] = target: T2, SPIC (Homo sapiens, UniProt Q8N5J4 1-248); settings: protein: recombinant; tags: N-terminal GST; dsDNA, one strand shown
# T2 sequence: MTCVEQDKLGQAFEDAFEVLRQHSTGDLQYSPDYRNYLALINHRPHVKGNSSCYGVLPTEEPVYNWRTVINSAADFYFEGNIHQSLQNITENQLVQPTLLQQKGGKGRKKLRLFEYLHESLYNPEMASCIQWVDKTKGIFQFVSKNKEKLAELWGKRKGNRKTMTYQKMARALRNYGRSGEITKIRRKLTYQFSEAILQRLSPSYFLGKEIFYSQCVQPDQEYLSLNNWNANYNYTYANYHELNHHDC
# Summary of the method: as §1
# [5] = target: ELF4 (Homo sapiens, UniProt Q99607 1-663); settings: protein: recombinant; tags: N-terminal GST; dsDNA, one strand shown
# Summary of the method: as §1
# [6] = target: T3, ELK4 (Homo sapiens, UniProt P28324-2 1-405); settings: protein: recombinant; tags: N-terminal GST; dsDNA, one strand shown
# T3 sequence: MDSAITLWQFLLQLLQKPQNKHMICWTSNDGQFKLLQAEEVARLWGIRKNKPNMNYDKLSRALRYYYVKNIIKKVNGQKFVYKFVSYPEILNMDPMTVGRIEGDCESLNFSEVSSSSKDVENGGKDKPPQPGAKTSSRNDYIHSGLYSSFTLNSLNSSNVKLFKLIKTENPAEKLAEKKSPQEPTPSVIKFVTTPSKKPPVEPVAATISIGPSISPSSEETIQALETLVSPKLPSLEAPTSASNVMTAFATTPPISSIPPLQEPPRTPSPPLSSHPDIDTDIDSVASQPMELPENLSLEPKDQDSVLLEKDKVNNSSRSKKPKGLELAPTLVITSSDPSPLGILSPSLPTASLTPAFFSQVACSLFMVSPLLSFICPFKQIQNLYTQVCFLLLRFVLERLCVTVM
# Summary of the method: as §1
# [7] = target: T4, ETV2 (Homo sapiens, UniProt O00321 1-342); settings: protein: recombinant; tags: N-terminal GST; dsDNA, one strand shown
# T4 sequence: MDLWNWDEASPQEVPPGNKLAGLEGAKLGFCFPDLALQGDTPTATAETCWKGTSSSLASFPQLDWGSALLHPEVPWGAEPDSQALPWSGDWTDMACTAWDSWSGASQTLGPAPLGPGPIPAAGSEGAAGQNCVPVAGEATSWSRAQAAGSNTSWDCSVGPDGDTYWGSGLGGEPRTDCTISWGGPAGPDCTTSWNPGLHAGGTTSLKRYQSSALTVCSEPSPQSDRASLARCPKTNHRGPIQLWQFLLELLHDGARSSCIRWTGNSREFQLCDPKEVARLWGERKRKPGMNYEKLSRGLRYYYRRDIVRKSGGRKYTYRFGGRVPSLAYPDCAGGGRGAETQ
# Summary of the method: as §1
# [8] = target: T5, ELF3 (Homo sapiens, UniProt P78545 1-371); settings: protein: recombinant; tags: N-terminal GST; dsDNA, one strand shown
# T5 sequence: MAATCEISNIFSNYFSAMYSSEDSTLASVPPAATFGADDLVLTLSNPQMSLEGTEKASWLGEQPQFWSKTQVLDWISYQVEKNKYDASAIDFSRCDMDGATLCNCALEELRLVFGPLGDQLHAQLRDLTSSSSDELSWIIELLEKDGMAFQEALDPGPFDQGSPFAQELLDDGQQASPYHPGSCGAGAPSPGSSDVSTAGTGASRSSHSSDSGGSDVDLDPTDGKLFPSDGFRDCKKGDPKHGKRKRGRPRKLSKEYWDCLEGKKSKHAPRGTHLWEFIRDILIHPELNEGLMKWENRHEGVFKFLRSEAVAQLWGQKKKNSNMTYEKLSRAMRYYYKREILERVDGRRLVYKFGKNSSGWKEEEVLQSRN
# Summary of the method: as §1
# [9] = target: CRX (Homo sapiens, UniProt O43186 1-299); settings: protein: recombinant; tags: N-terminal GST; dsDNA, one strand shown
# Summary of the method: as §1
# [10] = target: ETV1 (Homo sapiens, UniProt P50549 1-477); settings: protein: recombinant; tags: N-terminal GST; dsDNA, one strand shown
# Summary of the method: as §1
# [11] = target: T6, ERF (Homo sapiens, UniProt P50548 1-548); settings: protein: recombinant; tags: N-terminal GST; dsDNA, one strand shown
# T6 sequence: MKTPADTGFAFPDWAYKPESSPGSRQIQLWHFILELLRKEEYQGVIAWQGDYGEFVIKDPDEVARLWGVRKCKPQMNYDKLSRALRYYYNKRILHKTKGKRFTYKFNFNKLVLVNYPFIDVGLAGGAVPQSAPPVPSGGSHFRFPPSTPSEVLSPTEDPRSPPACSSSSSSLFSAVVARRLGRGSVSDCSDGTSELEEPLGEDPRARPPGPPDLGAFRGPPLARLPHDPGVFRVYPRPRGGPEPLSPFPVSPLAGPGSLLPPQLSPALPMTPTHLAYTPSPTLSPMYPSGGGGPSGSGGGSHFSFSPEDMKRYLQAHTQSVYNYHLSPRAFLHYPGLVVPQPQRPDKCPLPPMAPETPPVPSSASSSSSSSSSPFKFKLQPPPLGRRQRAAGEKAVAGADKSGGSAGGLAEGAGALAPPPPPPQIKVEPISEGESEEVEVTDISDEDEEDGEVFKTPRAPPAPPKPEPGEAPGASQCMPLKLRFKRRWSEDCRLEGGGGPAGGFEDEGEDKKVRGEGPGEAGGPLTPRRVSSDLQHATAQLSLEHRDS
# Summary of the method: as §1
# [12] = target: T7, ETV3L (Homo sapiens, UniProt Q6ZN32 1-361); settings: protein: recombinant; tags: N-terminal GST; dsDNA, one strand shown
# T7 sequence: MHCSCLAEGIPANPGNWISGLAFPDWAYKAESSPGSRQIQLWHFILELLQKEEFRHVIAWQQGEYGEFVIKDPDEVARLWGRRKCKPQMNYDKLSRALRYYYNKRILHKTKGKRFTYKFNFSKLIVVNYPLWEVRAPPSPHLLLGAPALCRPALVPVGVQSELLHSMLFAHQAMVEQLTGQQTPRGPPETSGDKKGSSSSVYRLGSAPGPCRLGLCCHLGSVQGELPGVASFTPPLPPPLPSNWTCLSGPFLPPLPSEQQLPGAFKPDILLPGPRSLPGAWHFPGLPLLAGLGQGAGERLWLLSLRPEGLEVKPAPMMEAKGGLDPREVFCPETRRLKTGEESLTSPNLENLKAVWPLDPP
# Summary of the method: as §1
# [13] = target: T8, ETS2 (Homo sapiens, UniProt P15036 1-469); settings: protein: recombinant; tags: N-terminal GST; dsDNA, one strand shown
# T8 sequence: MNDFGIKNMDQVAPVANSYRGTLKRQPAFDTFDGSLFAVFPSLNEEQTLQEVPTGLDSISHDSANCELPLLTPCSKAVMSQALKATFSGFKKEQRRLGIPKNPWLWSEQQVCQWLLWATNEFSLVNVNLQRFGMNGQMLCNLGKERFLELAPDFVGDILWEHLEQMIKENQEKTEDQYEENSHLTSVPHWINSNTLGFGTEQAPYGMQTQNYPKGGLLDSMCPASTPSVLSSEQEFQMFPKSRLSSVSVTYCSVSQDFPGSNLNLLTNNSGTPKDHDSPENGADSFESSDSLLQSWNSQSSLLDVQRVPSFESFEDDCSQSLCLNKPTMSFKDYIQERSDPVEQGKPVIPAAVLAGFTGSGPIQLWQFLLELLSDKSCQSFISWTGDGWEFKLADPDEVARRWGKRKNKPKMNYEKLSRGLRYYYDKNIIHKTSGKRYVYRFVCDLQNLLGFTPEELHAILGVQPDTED
# Summary of the method: as §1
# [14] = target: T9, SPDEF (Homo sapiens, UniProt O95238 1-335); settings: protein: recombinant; tags: N-terminal GST; dsDNA, one strand shown
# T9 sequence: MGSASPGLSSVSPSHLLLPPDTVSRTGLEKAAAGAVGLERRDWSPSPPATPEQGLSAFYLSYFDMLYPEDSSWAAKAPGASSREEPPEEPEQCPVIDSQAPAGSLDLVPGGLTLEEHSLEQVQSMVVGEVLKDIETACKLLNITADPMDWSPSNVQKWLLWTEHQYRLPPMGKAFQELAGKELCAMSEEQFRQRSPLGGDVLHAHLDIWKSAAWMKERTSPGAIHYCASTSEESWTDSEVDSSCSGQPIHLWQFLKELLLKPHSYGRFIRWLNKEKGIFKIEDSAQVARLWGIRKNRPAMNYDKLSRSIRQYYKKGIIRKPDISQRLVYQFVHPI
# Summary of the method: as §1
# [15] = target: T10, ETV7 (Homo sapiens, UniProt Q9Y603 1-341); settings: protein: recombinant; tags: N-terminal GST; dsDNA, one strand shown
# T10 sequence: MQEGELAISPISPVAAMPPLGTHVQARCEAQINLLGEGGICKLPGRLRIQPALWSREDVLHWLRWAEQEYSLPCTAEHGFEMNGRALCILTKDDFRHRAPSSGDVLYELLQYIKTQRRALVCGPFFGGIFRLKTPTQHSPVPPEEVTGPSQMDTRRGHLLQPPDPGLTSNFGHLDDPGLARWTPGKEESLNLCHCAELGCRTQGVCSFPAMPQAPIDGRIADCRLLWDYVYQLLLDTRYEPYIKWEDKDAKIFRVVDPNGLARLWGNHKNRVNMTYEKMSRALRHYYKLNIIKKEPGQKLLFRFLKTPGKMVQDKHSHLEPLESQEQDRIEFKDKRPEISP
# Summary of the method: as §1
# [16] = target: T11, ELF5 (Homo sapiens, UniProt Q9UKW6-2 1-255); settings: protein: recombinant; tags: N-terminal GST; dsDNA, one strand shown
# T11 sequence: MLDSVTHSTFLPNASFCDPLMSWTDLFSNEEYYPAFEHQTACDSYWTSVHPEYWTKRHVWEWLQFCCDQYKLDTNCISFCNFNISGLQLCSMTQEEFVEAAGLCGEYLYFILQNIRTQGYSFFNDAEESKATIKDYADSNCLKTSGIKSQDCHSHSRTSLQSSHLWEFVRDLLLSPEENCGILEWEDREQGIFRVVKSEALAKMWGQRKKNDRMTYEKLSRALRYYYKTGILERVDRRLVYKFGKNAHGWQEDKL
# Summary of the method: as §1
# [17] = target: T12, ETV3 (Homo sapiens, UniProt P41162-2 1-143); settings: protein: recombinant; tags: N-terminal GST; dsDNA, one strand shown
# T12 sequence: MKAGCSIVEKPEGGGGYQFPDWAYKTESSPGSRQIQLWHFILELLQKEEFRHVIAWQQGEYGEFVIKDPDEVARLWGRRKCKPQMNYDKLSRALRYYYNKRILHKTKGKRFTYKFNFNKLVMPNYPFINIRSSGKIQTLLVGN
# Summary of the method: as §1
# [18] = target: ETV6 (Homo sapiens, UniProt P41212 1-452); settings: protein: recombinant; tags: N-terminal GST; dsDNA, one strand shown
# Summary of the method: as §1
# Chain of CRX (O43186 whole entry): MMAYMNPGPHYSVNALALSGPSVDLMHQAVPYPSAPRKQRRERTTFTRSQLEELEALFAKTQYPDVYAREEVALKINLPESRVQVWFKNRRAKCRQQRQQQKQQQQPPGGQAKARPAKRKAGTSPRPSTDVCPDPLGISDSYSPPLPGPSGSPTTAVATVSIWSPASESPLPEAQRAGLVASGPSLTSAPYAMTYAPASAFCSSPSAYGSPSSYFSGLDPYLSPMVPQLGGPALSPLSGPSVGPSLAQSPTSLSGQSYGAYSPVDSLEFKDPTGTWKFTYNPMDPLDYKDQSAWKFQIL
# Chain of ELF4 (Q99607 whole entry): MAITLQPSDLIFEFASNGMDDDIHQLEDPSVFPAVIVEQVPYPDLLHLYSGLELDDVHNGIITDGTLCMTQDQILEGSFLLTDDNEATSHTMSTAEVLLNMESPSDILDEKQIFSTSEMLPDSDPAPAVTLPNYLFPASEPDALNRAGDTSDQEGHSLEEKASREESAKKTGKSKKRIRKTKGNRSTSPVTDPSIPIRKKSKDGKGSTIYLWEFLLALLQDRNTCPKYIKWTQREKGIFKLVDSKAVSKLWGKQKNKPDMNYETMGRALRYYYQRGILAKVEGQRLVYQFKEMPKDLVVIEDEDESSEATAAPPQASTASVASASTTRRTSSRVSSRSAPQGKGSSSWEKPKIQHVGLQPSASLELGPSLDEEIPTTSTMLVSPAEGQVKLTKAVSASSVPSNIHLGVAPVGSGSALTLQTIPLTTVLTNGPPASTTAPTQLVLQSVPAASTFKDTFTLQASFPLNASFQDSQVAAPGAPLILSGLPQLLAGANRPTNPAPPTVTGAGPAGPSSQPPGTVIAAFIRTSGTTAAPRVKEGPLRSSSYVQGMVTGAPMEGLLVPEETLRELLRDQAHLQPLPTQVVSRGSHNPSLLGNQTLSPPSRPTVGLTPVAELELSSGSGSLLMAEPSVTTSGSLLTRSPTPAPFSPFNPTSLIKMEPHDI
# Chain of ETV1 (P50549 whole entry): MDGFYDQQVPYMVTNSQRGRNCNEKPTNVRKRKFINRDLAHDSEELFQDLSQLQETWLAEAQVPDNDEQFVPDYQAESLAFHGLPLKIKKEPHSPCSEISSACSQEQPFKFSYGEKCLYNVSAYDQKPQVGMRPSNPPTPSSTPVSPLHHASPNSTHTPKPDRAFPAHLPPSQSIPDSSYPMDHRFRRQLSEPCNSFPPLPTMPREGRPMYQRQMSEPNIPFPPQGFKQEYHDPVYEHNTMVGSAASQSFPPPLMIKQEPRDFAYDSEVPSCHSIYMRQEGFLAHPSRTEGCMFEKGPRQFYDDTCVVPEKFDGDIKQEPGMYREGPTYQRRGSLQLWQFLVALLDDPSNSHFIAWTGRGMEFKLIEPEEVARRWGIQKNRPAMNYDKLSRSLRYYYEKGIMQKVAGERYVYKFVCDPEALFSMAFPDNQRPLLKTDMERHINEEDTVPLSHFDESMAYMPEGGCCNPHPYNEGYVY
# Chain of ETV5 (P41161 whole entry): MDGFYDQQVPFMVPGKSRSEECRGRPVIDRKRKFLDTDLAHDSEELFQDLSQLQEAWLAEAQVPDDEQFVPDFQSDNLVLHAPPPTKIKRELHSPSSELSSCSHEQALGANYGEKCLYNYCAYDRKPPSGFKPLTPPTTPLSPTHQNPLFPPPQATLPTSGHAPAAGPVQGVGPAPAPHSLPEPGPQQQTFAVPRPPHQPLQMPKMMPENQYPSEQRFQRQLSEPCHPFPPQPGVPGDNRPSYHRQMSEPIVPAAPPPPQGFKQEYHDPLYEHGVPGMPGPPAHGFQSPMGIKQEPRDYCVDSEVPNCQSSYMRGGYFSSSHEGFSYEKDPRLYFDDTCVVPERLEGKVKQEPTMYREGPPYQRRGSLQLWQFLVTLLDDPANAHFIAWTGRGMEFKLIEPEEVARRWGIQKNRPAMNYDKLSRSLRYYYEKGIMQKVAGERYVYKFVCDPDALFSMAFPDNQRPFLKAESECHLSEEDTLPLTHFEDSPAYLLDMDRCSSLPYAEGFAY
# Chain of ETV6 (P41212 whole entry): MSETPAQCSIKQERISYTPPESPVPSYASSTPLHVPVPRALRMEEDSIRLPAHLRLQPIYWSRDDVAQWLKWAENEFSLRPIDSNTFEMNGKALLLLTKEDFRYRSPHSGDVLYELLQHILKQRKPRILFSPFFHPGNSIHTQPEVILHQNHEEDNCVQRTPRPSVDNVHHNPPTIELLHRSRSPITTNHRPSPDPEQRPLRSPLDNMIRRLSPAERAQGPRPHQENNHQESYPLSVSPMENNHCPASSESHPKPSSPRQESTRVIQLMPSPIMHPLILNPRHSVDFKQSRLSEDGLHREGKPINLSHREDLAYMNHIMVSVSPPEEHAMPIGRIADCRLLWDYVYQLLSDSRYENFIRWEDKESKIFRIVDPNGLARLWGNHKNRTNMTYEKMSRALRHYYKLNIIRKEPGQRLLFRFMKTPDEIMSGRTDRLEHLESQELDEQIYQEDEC
# Chain of HSF1 (Q00613 whole entry): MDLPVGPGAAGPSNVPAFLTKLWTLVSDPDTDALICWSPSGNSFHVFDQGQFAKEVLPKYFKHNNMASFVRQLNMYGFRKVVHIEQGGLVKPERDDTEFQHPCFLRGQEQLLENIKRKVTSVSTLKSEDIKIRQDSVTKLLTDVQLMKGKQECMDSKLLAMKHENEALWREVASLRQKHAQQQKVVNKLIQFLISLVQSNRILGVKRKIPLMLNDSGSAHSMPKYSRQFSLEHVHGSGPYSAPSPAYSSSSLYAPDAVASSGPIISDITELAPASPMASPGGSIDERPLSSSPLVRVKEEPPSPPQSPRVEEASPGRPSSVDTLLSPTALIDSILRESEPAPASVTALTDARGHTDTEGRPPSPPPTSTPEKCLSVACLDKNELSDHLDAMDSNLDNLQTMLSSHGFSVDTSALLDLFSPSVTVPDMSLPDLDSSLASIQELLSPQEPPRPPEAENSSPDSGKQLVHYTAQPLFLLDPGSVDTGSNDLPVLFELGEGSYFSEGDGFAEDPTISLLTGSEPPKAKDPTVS
sequence,measurement,setting,value
CTTACC,binding signal,[1],"1.25 fold enrichment (6-mer frequency, TF over GST control)"
same,binding signal,[2],"1.21 fold enrichment (6-mer frequency, TF over GST control)"
same,binding signal,[3],"1.26 fold enrichment (6-mer frequency, TF over GST control)"
same,binding signal,[4],"1.34 fold enrichment (6-mer frequency, TF over GST control)"
same,binding signal,[5],"1.25 fold enrichment (6-mer frequency, TF over GST control)"
same,binding signal,[6],"1.27 fold enrichment (6-mer frequency, TF over GST control)"
same,binding signal,[7],"1.27 fold enrichment (6-mer frequency, TF over GST control)"
same,binding signal,[8],"1.27 fold enrichment (6-mer frequency, TF over GST control)"
same,binding signal,[9],"1.58 fold enrichment (6-mer frequency, TF over GST control)"
same,binding signal,[10],"1.28 fold enrichment (6-mer frequency, TF over GST control)"
same,binding signal,[11],"1.19 fold enrichment (6-mer frequency, TF over GST control)"
same,binding signal,[12],"1.16 fold enrichment (6-mer frequency, TF over GST control)"
same,binding signal,[13],"1.29 fold enrichment (6-mer frequency, TF over GST control)"
same,binding signal,[14],"1.39 fold enrichment (6-mer frequency, TF over GST control)"
same,binding signal,[15],"1.29 fold enrichment (6-mer frequency, TF over GST control)"
same,binding signal,[16],"1.39 fold enrichment (6-mer frequency, TF over GST control)"
same,binding signal,[17],"1.22 fold enrichment (6-mer frequency, TF over GST control)"
same,binding signal,[18],"1.19 fold enrichment (6-mer frequency, TF over GST control)"
